# Compound activity from PubChem.
# The sample as a whole holds a higher share of hits than the screen did.
# KDM5B inhibitor: Primary screen for KDM5B Histone Demethylases FDH-coupled qHTS. KDM5B demethylase, FDH-coupled NADH fluorescence (FDH is formaldehyde dehydrogenase). hit rate 2.6% among 220,000. AID 1347165, 2019. Potency, µM (series often up to 57.7 µM), actives largely listed as inhibitors. Lysine-specific demethylase 5B (Homo sapiens), Q9UGL1; active = well fitted inhibition curve with a large enough effect; note: 0% is about no effect; nearly all actives have a fitted effect of over 70% in size
#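 Measured: NADH fluorescence change, 30 min, RT. System: KDM5BΔAP 200 nM final, H3K4me3 peptide, α-KG, Fe(II), ascorbate, NAD⁺ plus FDH, pH 7.5 HEPES. Compounds: titrated, 10 min pre-incubation with enzyme.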
# * marks the source's active call; other numbers are inactive results; i = inactive. Potency is the fitted concentration of half-maximal effect.
SMILES,KDM5B inhibitor
CC1CCN(CCCNC2CCCCCC2)CC1,i
CNC(C)c1ccc(Oc2ccccc2)cc1 (centres undefined),i
Cc1cccc(-c2cnc3n[nH]c(-c4ccccc4)c3n2)c1,35.5µM*
CN1CCCN(C(=O)CC2CCCC2)c2ccccc21,i
CC(C)C1=NOC2(CCCN(CC3CCCCC3)C2)C1 (centres undefined),i
CCn1ncc(N2CCCC(CC(=O)N3CCN(c4cccc(Cl)c4)CC3)C2)cc1=O (centres undefined),i
CC(NC(=O)c1ccc2ccccc2n1)c1cccs1 (centres undefined),i
COc1ccccc1-c1ccc2ncc(Nc3cccnc3OC)n2n1,i
Cc1ccsc1CNC(=O)c1cnccn1,i
Cc1ccc(N/N=C/c2ccc(F)c(F)c2)cc1,i
Cn1nc(OC(C)(C)C(=O)NCCOc2ccccc2)c2cc(CN3CCCC3)ccc21,39.8µM*
O=C(CCc1nc2ccccc2[nH]1)N1CCCOC(Cn2cccn2)C1 (centres undefined),i
CCCCOc1ccc(CNC(=O)C2COc3ccc(OC)cc3C2)cc1 (centres undefined),i
O=C(CCc1nnc2ccc(NCc3ccc4c(c3)OCO4)nn12)N1CCN(c2ccccc2)CC1,i
O=C(NC1CCCC1)c1cc(-c2ccccn2)nc2c(Cl)cccc12,i
COc1ccc(C(=O)OCc2ccccc2F)c(OC)c1OC,i
Cn1cc(-c2ccccc2)cc1C(=O)NCc1cccs1,i
CC(=O)Oc1cccc2cc(-c3nc(-c4ccccc4)no3)c(=O)oc12,i
CN(C)S(=O)(=O)N1CCC(Oc2ccc(C(=O)NCCc3ccncc3)cc2)CC1,i
Cc1ccc(OCC(=O)N[C@@H]2CCOC[C@H]2Oc2cccc(F)c2)cc1C,i
COCCCNc1cc(-c2cccc(C(F)(F)F)c2)nc2c(C)noc12,i
O=C(CSc1nnc(COc2ccccc2Cl)n1C1CC1)c1c[nH]c(C(=O)N2CCCC2)c1,i
Cc1ccc(S(=O)(=O)c2nnn3c2nc(N2CCOCC2)c2ccccc23)cc1,79.4µM*
COc1ccc(NC(=O)C2(C)CCc3cnc(NCc4ccccc4)nc32)cn1 (centres undefined),39.8µM*
COc1ccc(C(=O)NCc2nnc3ccc(-c4ccc(C)cc4)nn23)c(C)c1,28.2µM*
SMILES,KDM5B inhibitor
CN(Cc1ccc(Cl)cc1)C(=O)c1ccc(Cl)c(S(=O)(=O)NC2CC2)c1,i
C[S+](=O)([O-])Nc1cccc(-c2nc(N3CCOCC3)cc3c2CN(CC2CC2)C3=O)c1,28.2µM*
CCOc1cc(/C=C2\NC(=O)NC2=O)cc(Cl)c1O,i
CCCc1cc(=O)oc2c(C)c(OCC(=O)c3ccc(OC)cc3)ccc12,i
CC1CCN(C(=O)C2CCN(C(=O)Cc3c[nH]c4ccccc34)CC2)CC1,i
O=C(N[C@@H]1CN(c2ncccn2)C[C@H]1CO)c1ccoc1,12.6µM*
COc1ccc(-c2[nH]nc3ncc(-c4ccccc4O)nc23)cc1F,i
COc1ccc(Cl)cc1NC(=O)N1CC(C)Oc2ccc(C)cc21 (centres undefined),i
NC(=O)C1CCN(Cc2nnc3cc(-c4nc(-c5ccccc5)no4)ccn23)CC1,6.31µM*
CN(C)C(=S)SCCCCC#N,i
O=C(N[C@@H]1CN(Cc2ccccc2)C[C@H]1CO)c1ccnnc1,i
COc1ccc2oc(-c3ccc(NC(=O)c4ccc(Br)o4)cc3)nc2c1,i
Cc1nc2ccccc2c(-c2ccccc2)c1C(=O)/C=C/c1ccccc1,i
CCNC(C(=O)OCC)c1ccc(Cl)cc1 (centres undefined),i
COc1ccc(CC(=O)Nc2c(C(=O)N3CCC(N4CCCCC4)CC3)oc3ccccc23)cc1,i
COc1ccc(Cl)cc1-c1nc(-c2nnn3c2COC(c2ccc(C)cc2)C3)no1 (centres undefined),i
COc1ccccc1N1CCN(c2nc(C)c3c(n2)CC(C)(C)CC3=O)CC1,i
COc1ccc(C2CCCN2C(=O)NCCn2ccnc2)c(OC)c1 (centres undefined),i
COC(=O)CNC(=O)c1cc(C)ccc1C,i
COc1ccc(CC(=O)NCc2nnc3ccccn23)c(OC)c1,i
CCOc1cc(N)c(C#N)cc1OCC,i
CC1=C[C@@H](CNC(=O)NCc2ccccc2)[C@H](C(C)C)C[C@H]1CC(=O)N1CCN(C)CC1,i
CC(Oc1cccc(Cl)c1)c1nc(-c2ccncc2)no1 (centres undefined),i
COc1ccc(-c2cc(C(=O)NCCc3cnc[nH]3)c3c(c2)N(C)CCO3)cn1,28.2µM*
